# Measurements published in the supplement of paper PMC8728848.
# This excerpt belongs to a sample that is enriched for the strongest signals.
# B1: Langerin K299A/K313A (Homo sapiens), Q9UJ71 (protein)
# chain: STLNAQIPELKSDLEKASALNTKIRALQGSLENMSKLLKRQNDILQVVSQGWKYFKGNFYYFSLIPKTWYSAEQFCVSRNSHLTSVTSESEQEFLYKTAGGLIYWIGLTKAGMEGDWSWVDDTPFNKVQSARFWIPGEPNNAGNNEHCGNIAAPSLQAWNDAPCDATFLFICKRPYVPSEP
# Assays:
# Experiment in all cases: glycan array binding signal (z-score within array); higher = stronger binding
# Settings in all cases: glycan notation: IUPAC condensed, linker removed
# [1] = target: Fuc(a1-2)Gal(b1-3)GlcNAc(b1-3)[Neu5Ac(a2-6)Gal(b1-4)GlcNAc(b1-6)]Gal(b1-4)Glc
# Method in brief: (§1)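 Glycan array binding is given as a within-array Z-score, which can be read as non-binding when negative. The arrays, 3228 of them, came from the Consortium for Functional Glycomics database and were retained only where the protein sequence was available. Z-scores were averaged across arrays of the same protein sequence at different concentrations or buffers and across linkers.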
# [2] = target: Fuc(a1-2)Gal(b1-4)GlcNAc(b1-2)Man
# Method in brief: as §1
# [3] = target: Fuc(a1-2)Gal(b1-4)GlcNAc(b1-2)[Fuc(a1-2)Gal(b1-4)GlcNAc(b1-4)]Man(a1-3)[Fuc(a1-2)Gal(b1-4)GlcNAc(b1-2)Man(a1-6)]Man(b1-4)GlcNAc(b1-4)GlcNAc
# Method in brief: as §1
# [4] = target: Fuc(a1-2)Gal(b1-4)GlcNAc(b1-3)Gal(b1-4)GlcNAc(b1-3)Gal(b1-4)GlcNAc
# Method in brief: as §1
# [5] = target: Fuc(a1-2)[Gal(a1-3)]Gal(b1-3)GalNAc(b1-3)Gal(a1-4)Gal(b1-4)Glc
# Method in brief: as §1
# [6] = target: Fuc(a1-3)[Gal(b1-4)]Glc6S
# Method in brief: as §1
# [7] = target: Fuc(a1-3)[Gal(b1-4)]GlcNAc(b1-2)Man(a1-3)[Fuc(a1-3)[Gal(b1-4)]GlcNAc(b1-2)Man(a1-6)]Man(b1-4)GlcNAc(b1-4)GlcNAc
# Method in brief: as §1
# [8] = target: Fuc(a1-3)[Gal(b1-4)]GlcNAc(b1-3)Gal(b1-3)[Fuc(a1-4)]GlcNAc
# Method in brief: as §1
# [9] = target: Fuc(a1-3)[Gal(b1-4)]GlcNAc(b1-3)Gal(b1-4)[Fuc(a1-3)]GlcNAc
# Method in brief: as §1
# [10] = target: Fuc(a1-3)[Gal(b1-4)]GlcNAc(b1-3)GalNAc
# Method in brief: as §1
# [11] = target: Gal(a1-3)Gal
# Method in brief: as §1
# [12] = target: Gal(a1-3)Gal(b1-3)GlcNAc(b1-2)Man(a1-3)[Gal(a1-3)Gal(b1-3)GlcNAc(b1-2)Man(a1-6)]Man(b1-4)GlcNAc(b1-4)GlcNAc
# Method in brief: as §1
# [13] = target: Gal(a1-3)Gal(b1-4)[Fuc(a1-3)]GlcNAc(b1-2)Man(a1-3)[Gal(a1-3)Gal(b1-4)[Fuc(a1-3)]GlcNAc(b1-2)Man(a1-6)]Man(b1-4)GlcNAc(b1-4)GlcNAc
# Method in brief: as §1
# [14] = target: Gal(a1-4)Gal(b1-4)GlcNAc
# Method in brief: as §1
# [15] = target: Gal(b1-3)GalNAc(b1-3)Gal(a1-4)Gal(b1-4)Glc
# Method in brief: as §1
# [16] = target: Gal(b1-3)GlcNAc(a1-3)Gal(b1-4)GlcNAc
# Method in brief: as §1
# [17] = target: Gal(b1-3)GlcNAc(b1-3)GalNAc
# Method in brief: as §1
# [18] = target: Gal(b1-3)[Fuc(a1-4)]GlcNAc(b1-2)Man(a1-3)[Gal(b1-3)[Fuc(a1-4)]GlcNAc(b1-2)Man(a1-6)]Man(b1-4)GlcNAc(b1-4)[Fuc(a1-6)]GlcNAc
# Method in brief: as §1
# [19] = target: Gal(b1-3)[Neu5Ac(a2-6)]GalNAc
# Method in brief: as §1
# [20] = target: Gal(b1-4)GlcNAc(b1-2)[Gal(b1-4)GlcNAc(b1-4)]Man(a1-3)[GlcNAc(b1-4)][Gal(b1-4)GlcNAc(b1-2)Man(a1-6)]Man(b1-4)GlcNAc(b1-4)GlcNAc
# Method in brief: as §1
# [21] = target: Gal(b1-4)GlcNAc(b1-3)Gal(b1-4)Glc
# Method in brief: as §1
# [22] = target: Gal(b1-4)GlcNAc(b1-3)Gal(b1-4)GlcNAc(b1-2)Man(a1-3)[Gal(b1-4)GlcNAc(b1-3)Gal(b1-4)GlcNAc(b1-2)Man(a1-6)]Man(b1-4)GlcNAc(b1-4)GlcNAc
# Method in brief: as §1
# [23] = target: Gal(b1-4)GlcNAc(b1-3)Gal(b1-4)GlcNAc(b1-3)Gal(b1-4)GlcNAc(b1-3)Gal(b1-4)GlcNAc(b1-2)Man(a1-3)[Gal(b1-4)GlcNAc(b1-3)Gal(b1-4)GlcNAc(b1-3)Gal(b1-4)GlcNAc(b1-3)Gal(b1-4)GlcNAc(b1-2)Man(a1-6)]Man(b1-4)GlcNAc(b1-4)[Fuc(a1-6)]GlcNAc
# Method in brief: as §1
# [24] = target: Gal(b1-4)GlcNAc(b1-3)Gal(b1-4)GlcNAc(b1-3)Gal(b1-4)GlcNAc(b1-3)Gal(b1-4)GlcNAc(b1-2)[Gal(b1-4)GlcNAc(b1-3)Gal(b1-4)GlcNAc(b1-3)Gal(b1-4)GlcNAc(b1-3)Gal(b1-4)GlcNAc(b1-6)]Man(a1-6)[Gal(b1-4)GlcNAc(b1-3)Gal(b1-4)GlcNAc(b1-3)Gal(b1-4)GlcNAc(b1-3)Gal(b1-4)GlcNAc(b1-2)Man(a1-3)]Man(b1-4)GlcNAc(b1-4)[Fuc(a1-6)]GlcNAc
# Method in brief: as §1
# [25] = target: Gal3S(b1-4)Glc6S
# Method in brief: as §1
# [26] = target: Gal3S(b1-4)[Fuc(a1-3)]Glc6S
# Method in brief: as §1
# [27] = target: Gal6S(b1-3)GlcNAc
# Method in brief: as §1
binder,measurement,setting,value
B1,glycan array binding signal (z-score),[1],0.388
same,glycan array binding signal (z-score),[2],-0.127
same,glycan array binding signal (z-score),[3],2.71
same,glycan array binding signal (z-score),[4],0.332
same,glycan array binding signal (z-score),[5],-0.015
same,glycan array binding signal (z-score),[6],3.28
same,glycan array binding signal (z-score),[7],0.222
same,glycan array binding signal (z-score),[8],0.313
same,glycan array binding signal (z-score),[9],0.842
same,glycan array binding signal (z-score),[10],-0.202
same,glycan array binding signal (z-score),[11],-0.327
same,glycan array binding signal (z-score),[12],1.22
same,glycan array binding signal (z-score),[13],0.892
same,glycan array binding signal (z-score),[14],-0.009
same,glycan array binding signal (z-score),[15],-0.916
same,glycan array binding signal (z-score),[16],-0.826
same,glycan array binding signal (z-score),[17],0
same,glycan array binding signal (z-score),[18],1.85
same,glycan array binding signal (z-score),[19],0.445
same,glycan array binding signal (z-score),[20],-0.95
same,glycan array binding signal (z-score),[21],-0.709
same,glycan array binding signal (z-score),[22],3.14
same,glycan array binding signal (z-score),[23],3.97
same,glycan array binding signal (z-score),[24],3.09
same,glycan array binding signal (z-score),[25],-0.193
same,glycan array binding signal (z-score),[26],5.35
same,glycan array binding signal (z-score),[27],-0.241
